According to PubChem BioAssay (Tox21):
Several values for one entry are separate records, joined by “and”; a condition that tells them apart may be missing. Equal values may be shown once. The source holds several records for some structures; these can differ, active in one and inactive in another. Activity calls are given as the source filed them. A call without a number means that no potency is given here. Unless noted, calls follow the shape of the dose curve; as a rule, active = well fitted curve in the direction sought with a large enough effect in the repeat runs; inconclusive = weak or mixed curves; inactive = no such curve, though single readings can be large; an effect the other way counts as inactive or inconclusive.

Key:
[1] = qHTS assay to identify small molecule antagonists of the glucocorticoid receptor (GR) signaling pathway - cell viability counter screen (AID 720693); also: nearly all actives have a fitted effect of over 55% in size; also: potency is read from the fitted curve at half-maximal effect
[2] = qHTS assay for identifying genotoxic compounds that show differential cytotoxicity against isogenic chicken DT40 cell lines with known DNA damage response pathways - wild type cell line (AID 743012); also: nearly all actives have a fitted effect of over 60% in size; also: potency is read from the fitted curve at half-maximal effect
Summary of the method: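 CellTiter-Glo luminescence readout of viability in wild type DT40 cells after 40 h compound exposure at 37 C/5% CO2; 300 cells/well; reagent incubated 30 min at room temperature before reading.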

[3] = qHTS assay for identifying genotoxic compounds that show differential cytotoxicity against isogenic chicken DT40 cell lines with known DNA damage response pathways - Rev3 mutant cell line (AID 743014); also: nearly all actives have a fitted effect of over 55% in size; also: potency is read from the fitted curve at half-maximal effect
[4] = qHTS assay for identifying genotoxic compounds that show differential cytotoxicity against isogenic chicken DT40 cell lines with known DNA damage response pathways - Rad54/Ku70 mutant cell line (AID 743015); also: nearly all actives have a fitted effect of over 60% in size; also: potency is read from the fitted curve at half-maximal effect
[5] = qHTS assay to identify small molecule antagonists of the androgen receptor (AR) signaling pathway - cell viability counter screen (AID 743033; also: nearly all actives have a fitted effect of over 45% in size; also: potency is read from the fitted curve at half-maximal effect)
[6] = qHTS assay to identify small molecule antagonists of the androgen receptor (AR) signaling pathway using the MDA cell line - cell viability counter screen (AID 743041; also: nearly all actives have a fitted effect of over 45% in size; also: potency is read from the fitted curve at half-maximal effect)
Summary of the method: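 In this qHTS counter assay, fluorescence intensity after CellTiter-Fluor addition indicated viability of MDA-kb2 AR-luc cells given compounds and R1881 for 16 h at 37C.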

[7] = target: Androgen receptor (Homo sapiens) (UniProt P10275); experiment: qHTS assay to identify small molecule antagonists of the androgen receptor (AR) signaling pathway using the MDA cell line (AID 743042; also: nearly all actives have a fitted effect of over 55% in size; also: potency is read from the fitted curve at half-maximal effect)
Summary of the method: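 MDA-kb2 cells (human breast carcinoma, stably carrying an MMTV-luciferase reporter responsive to AR and GR) were plated at 3,000 cells/well and preincubated 5 hr at 37C, then given compound plus R1881 agonist for 16 h. ONE-Glo luminescence was read.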

[8] = qHTS assay to identify small molecule antagonists of the thyroid receptor (TR) signaling pathway - cell viability counter screen (AID 743064); also: nearly all actives have a fitted effect of over 50% in size; also: potency is read from the fitted curve at half-maximal effect
Summary of the method: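 Fluorescence from CellTiter-Fluor, added after 23.5 h exposure at 37 °C, reported viability of GH3.TRE-Luc cells co-treated with compound and 1 nM T3. Measured in the same wells as the luciferase TR readout.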

[9] = qHTS assay to identify small molecule antagonists of the thyroid receptor (TR) signaling pathway (AID 743065); also: nearly all actives have a fitted effect of over 55% in size; also: potency is read from the fitted curve at half-maximal effect
Summary of the method: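 GH3.TRE-Luc rat pituitary cells carrying two TR response elements driving luciferase were plated for 4 h, given compound plus 1 nM T3 (final), and incubated 23.5 h at 37 C. ONE-Glo luminescence measured reporter inhibition; CellTiter-Fluor fluorescence tracked cytotoxicity.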

[10] = system: thyroid hormone receptor (rat, GH3 cells); experiment: qHTS assay to identify small molecule agonists of the thyroid receptor (TR) signaling pathway (AID 743066; calls by dose curve)
[11] = qHTS assay to identify small molecule antagonists of the estrogen receptor alpha (ER-alpha) signaling pathway - cell viability counter screen (AID 743074; calls by dose curve;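 also: HEK293 cells carrying ER-alpha-UAS-bla reporter stimulated with 17beta-estradiol; nearly all actives have a fitted effect of over 45% in size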; also: potency is read from the fitted curve at half-maximal effect)
[12] = target: Estrogen receptor (Homo sapiens) (UniProt P03372); experiment: qHTS assay to identify small molecule agonists of the estrogen receptor alpha (ER-alpha) signaling pathway (AID 743075; calls by dose curve;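 also: HEK293 GripTite cells with ER-alpha and UAS-driven beta-lactamase reporter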; also: potency is read from the fitted curve at half-maximal effect)
[13] = qHTS assay to identify small molecule antagonists of the estrogen receptor alpha (ER-alpha) signaling pathway using the BG1 cell line (AID 743080; calls by dose curve;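 also: BG1 cells stimulated with 17beta-estradiol alongside compound; nearly all actives have a fitted effect of over 25% in size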; also: potency is read from the fitted curve at half-maximal effect)
Summary of the method: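 Luciferase inhibition measured with ONE-Glo after 30 min at RT in BG1Luc4E2 cells given test compounds and 17beta-estradiol for 21.5 h at 37 C; CellTiter-Fluor viability read in the same wells beforehand.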

[14] = qHTS assay to identify small molecule antagonists of the estrogen receptor alpha (ER-alpha) signaling pathway using the BG1 cell line - cell viability counter screen (AID 743081);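 also: compound given together with 17beta-estradiol as the ER stimulus; nearly all actives have a fitted effect of over 45% in size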; also: potency is read from the fitted curve at half-maximal effect
Aromatase (Homo sapiens) = Aromatase (Homo sapiens) (UniProt P11511); experiment: qHTS assay to identify aromatase inhibitors (AID 743083); also: nearly all actives have a fitted effect of over 55% in size; also: potency is read from the fitted curve at half-maximal effect
[15] = qHTS assay to identify aromatase inhibitors - cell viability counter screen (AID 743084); also: potency is read from the fitted curve at half-maximal effect
[16] = target: Androgen receptor (Homo sapiens) (UniProt P10275); experiment: qHTS assay to identify small molecule agonists of the androgen receptor (AR) signaling pathway using the MDA cell line (AID 743040; also: nearly all actives have a fitted effect of over 20% in size; also: potency is read from the fitted curve at half-maximal effect)
Summary of the method: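 Cell-based luciferase reporter: MDA-kb2, MMTV promoter (AR + GR response elements). 16 h compound exposure at 37C; ONE-Glo, 30 min RT, luminescence.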

[17] = target: Estrogen receptor (Homo sapiens) (UniProt P03372); experiment: qHTS assay to identify small molecule agonists of the estrogen receptor alpha (ER-alpha) signaling pathway using the BG1 cell line (AID 743079); also: nearly all actives have a fitted effect of over 20% in size; also: potency is read from the fitted curve at half-maximal effect
[18] = target: Androgen receptor (Homo sapiens) (UniProt P10275); experiment: qHTS assay to identify small molecule agonists of the androgen receptor (AR) signaling pathway (AID 743036; active = well fitted activation curve with a large enough effect in the signal ratio in the repeat runs, with a control signal flat, not every such curve was filed as active; inconclusive = weak or mixed curves, or effect the other way; inactive = no such curve, though single readings can be large or run the other way; the % refers to the signal ratio; also: potency is read from the fitted curve at half-maximal effect)
Summary of the method: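 Fluorescence from a beta-lactamase FRET substrate served as read-out in AR-UAS-bla GripTite HEK293 cells. Cells were treated with DMSO-dissolved compounds for 16 h at 37C, then with LiveBLAzer B/G substrate for 2 h at room temperature.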

[19] = target: Estrogen receptor (Homo sapiens) (UniProt P03372); experiment: qHTS assay to identify small molecule antagonists of the estrogen receptor alpha (ER-alpha) signaling pathway (AID 743069; active = well fitted curve in the direction sought with a large enough effect in the signal ratio in the repeat runs, not every such curve was filed as active; inconclusive = weak or mixed curves, or effect the other way; inactive = no such curve, though single readings can be large or run the other way; the % refers to the signal ratio; also: potency is read from the fitted curve at half-maximal effect)
Summary of the method: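 A 17beta-estradiol challenge was applied right after compound transfer to ER-alpha-UAS-bla HEK293 cells previously kept in charcoal-stripped serum. Plates stood 18 hr at 37C and 5% CO2; fluorescence was read following 2 hr FRET substrate loading at room temperature.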

Chain of Androgen receptor (Homo sapiens) (P10275 whole entry, looked up): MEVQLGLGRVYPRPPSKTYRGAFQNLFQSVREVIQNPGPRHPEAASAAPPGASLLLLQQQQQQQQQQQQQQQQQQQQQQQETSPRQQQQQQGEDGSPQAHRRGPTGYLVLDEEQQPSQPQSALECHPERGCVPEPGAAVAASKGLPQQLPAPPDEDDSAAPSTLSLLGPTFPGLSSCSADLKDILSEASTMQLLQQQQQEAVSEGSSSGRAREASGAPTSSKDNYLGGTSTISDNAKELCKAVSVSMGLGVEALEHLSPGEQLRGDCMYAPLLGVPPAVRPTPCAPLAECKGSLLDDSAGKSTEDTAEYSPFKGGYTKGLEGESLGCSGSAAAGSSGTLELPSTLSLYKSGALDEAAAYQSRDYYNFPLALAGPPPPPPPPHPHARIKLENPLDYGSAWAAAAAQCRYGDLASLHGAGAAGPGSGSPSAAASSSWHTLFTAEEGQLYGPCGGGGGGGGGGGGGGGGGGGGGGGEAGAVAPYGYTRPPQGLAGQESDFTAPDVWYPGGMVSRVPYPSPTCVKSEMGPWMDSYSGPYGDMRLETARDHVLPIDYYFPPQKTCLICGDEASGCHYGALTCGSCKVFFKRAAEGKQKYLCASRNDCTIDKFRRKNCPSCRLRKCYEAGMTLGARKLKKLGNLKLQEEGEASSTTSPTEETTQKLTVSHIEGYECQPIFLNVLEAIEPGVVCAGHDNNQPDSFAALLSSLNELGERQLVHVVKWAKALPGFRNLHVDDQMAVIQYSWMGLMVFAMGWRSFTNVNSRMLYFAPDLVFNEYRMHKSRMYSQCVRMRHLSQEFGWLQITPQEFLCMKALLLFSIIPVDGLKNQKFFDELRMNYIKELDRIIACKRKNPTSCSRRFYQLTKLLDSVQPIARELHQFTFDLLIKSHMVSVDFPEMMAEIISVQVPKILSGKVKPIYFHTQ
Chain of Estrogen receptor (Homo sapiens) (P03372 whole entry, looked up): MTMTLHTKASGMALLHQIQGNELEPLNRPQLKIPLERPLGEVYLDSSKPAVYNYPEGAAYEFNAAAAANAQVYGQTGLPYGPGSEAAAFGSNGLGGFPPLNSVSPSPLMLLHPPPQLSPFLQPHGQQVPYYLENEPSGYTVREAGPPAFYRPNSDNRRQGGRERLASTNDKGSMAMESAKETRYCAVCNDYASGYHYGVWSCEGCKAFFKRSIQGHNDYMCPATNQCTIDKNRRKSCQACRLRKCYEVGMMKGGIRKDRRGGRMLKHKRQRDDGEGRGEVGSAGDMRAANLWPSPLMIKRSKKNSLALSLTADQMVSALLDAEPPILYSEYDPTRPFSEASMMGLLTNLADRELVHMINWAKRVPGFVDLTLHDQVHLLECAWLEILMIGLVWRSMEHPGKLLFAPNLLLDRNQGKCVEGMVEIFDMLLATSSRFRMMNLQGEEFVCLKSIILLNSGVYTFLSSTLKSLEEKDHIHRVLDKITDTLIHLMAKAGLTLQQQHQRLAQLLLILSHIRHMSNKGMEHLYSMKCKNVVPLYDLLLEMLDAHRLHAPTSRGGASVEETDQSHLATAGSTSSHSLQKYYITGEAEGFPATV
Chain of Aromatase (Homo sapiens) (P11511 whole entry, looked up): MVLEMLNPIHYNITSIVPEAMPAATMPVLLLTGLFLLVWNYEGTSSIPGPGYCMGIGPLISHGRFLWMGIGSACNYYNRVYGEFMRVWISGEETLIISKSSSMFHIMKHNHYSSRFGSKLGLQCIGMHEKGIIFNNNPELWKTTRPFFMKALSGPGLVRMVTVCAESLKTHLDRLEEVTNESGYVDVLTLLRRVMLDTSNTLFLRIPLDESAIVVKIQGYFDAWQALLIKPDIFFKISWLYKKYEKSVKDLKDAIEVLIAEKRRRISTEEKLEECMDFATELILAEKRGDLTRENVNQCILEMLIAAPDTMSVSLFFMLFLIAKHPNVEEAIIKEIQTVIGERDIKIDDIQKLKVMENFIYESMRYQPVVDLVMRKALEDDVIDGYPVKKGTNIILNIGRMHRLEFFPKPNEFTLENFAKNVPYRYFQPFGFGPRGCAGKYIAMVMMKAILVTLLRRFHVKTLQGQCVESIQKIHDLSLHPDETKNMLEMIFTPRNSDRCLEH

SMILES	Potency [1]	Potency [2]	Potency [3]	Potency [4]	Potency [5]	Potency [6]	Potency [7]	Potency [8]	Potency [9]	outcome [10]	Potency [11]	Potency [12]	Potency [13]	Potency [14]	Potency (Aromatase (Homo sapiens))	Potency [15]	Potency [16]	Potency [17]	Potency [18]	Potency [19]
C[C@H]1O[C@@H](O[C@H]2[C@@H](O)C[C@H](O[C@H]3[C@@H](O)C[C@H](O[C@H]4CC[C@@]5(C)[C@H](CC[C@@H]6[C@@H]5CC[C@]5(C)[C@@H](C7=CC(=O)OC7)CC[C@]65O)C4)O[C@@H]3C)O[C@@H]2C)C[C@H](O)[C@@H]1O	477 nM (active) and 98.3 nM (active)	422 nM (active) and 388 nM (active)	473 nM (active) and 218 nM (active)	473 nM (active) and 308 nM (active)	95.2 nM (active) and 22 nM (active)	inactive	inactive	inactive	inactive	inactive	33.8 nM (active) and 19.6 nM (active)	inactive	0.548 µM (active)	inactive	inactive	inactive				
COc1cc(N)c(Cl)cc1C(=O)NC1CN2CCC1CC2 (configuration not stated)	inactive	inactive	inactive	inactive	inactive	inactive		inactive		inactive	inactive			inactive	inactive	inactive				
S=C(SSC(=S)N1CCCCC1)N1CCCCC1	inactive	0.531 µM (active)	0.531 µM (active)	0.596 µM (active)	6.01 µM (active)	1.06 µM (active)		0.211 µM (active)	0.237 µM (active)		inactive				1.06 µM (active)	0.944 µM (active)				
Cn1cc(C2=C(c3cn(C4CCN(Cc5ccccn5)CC4)c4ccccc34)C(=O)NC2=O)c2ccccc21	inactive	inactive	inactive	inactive	inactive	inactive		inactive	inactive	inactive	inactive									
O=[N+]([O-])c1ccc2ccc3cccc4ccc1c2c34	inactive	inactive	inactive	inactive	inactive	inactive	inactive	inactive		inactive	inactive	2.75 µM [fluorescent] (active)			inactive	inactive	inactive	inactive		
CC(=O)[O-].CC(=O)[O-].[Hg+2]	6.16 µM (active)	1.54 µM (active)	1.54 µM (active)	1.09 µM (active)	11 µM (active)	27.3 µM (active)		1.37 µM (active)			49 µM (active)			61.1 µM (active)	2.73 µM (active)	3.86 µM (active)				
CC(C)(O)c1cnn2c(-c3ccc(F)c(-c4c(F)cccc4C#N)c3)cnc2n1	inactive	48.6 µM (active)	30.6 µM (active)	21.7 µM (active)	inactive		inactive			inactive	inactive			inactive	54.5 µM (active)	inactive	inactive			
CN(C)CCc1c[nH]c2ccc(O)cc12	inactive	inactive	inactive	inactive	inactive		inactive	inactive	inactive	inactive				inactive	inactive	inactive	inactive		inactive	
COc1ccc(OC)c(CC(C)N)c1 (configuration not stated)	inactive	inactive	inactive	inactive	inactive	inactive		inactive				inactive	inactive	inactive	inactive	inactive		inactive		inactive
CC1CCC(C(C)C)C(OC(=O)c2ccccc2N)C1 (configuration not stated)	inactive	23.7 µM (active) and inactive	inactive	26.6 µM (active)	inactive	inactive				inactive	inactive	7.56 µM [inconclusive] (active) and 6.82 µM [inconclusive] (active)	inactive	inactive	inactive and 60.3 µM (active)	inactive and 47.9 µM (active)		3.35 µM (active) and 2.69 µM (active)		
CCCN(CC)CC1COC2(CCC(C(C)(C)C)CC2)O1 (configuration not stated)	inactive	5.45 µM (active)	0.686 µM (active)	1.22 µM (active)	inactive	inactive				inactive	inactive	inactive	inactive	inactive	inactive	inactive		inactive		inactive
CC1(c2ccc(Oc3ccccc3)cc2)OC(=O)N(Nc2ccccc2)C1=O (configuration not stated)	22 µM (active)	1.09 µM (active)	0.869 µM (active)	0.774 µM (active)	24.7 µM (active)	27.5 µM (active)			1.94 µM (active)		inactive		21.8 µM (active)		61.5 µM (active)					17.5 µM [inconclusive] (active)
C[C@@H]1CC[C@@]2(OC1)O[C@H]1[C@@H](O)[C@H]3[C@@H]4CC[C@H]5C[C@@H](O[C@@H]6O[C@H](CO)[C@H](O[C@@H]7O[C@H](CO)[C@@H](O)[C@H](O[C@@H]8OC[C@@H](O)[C@H](O)[C@H]8O)[C@H]7O[C@@H]7O[C@H](CO)[C@@H](O)[C@H](O[C@@H]8O[C@H](CO)[C@@H](O)[C@H](O)[C@H]8O)[C@H]7O)[C@H](O)[C@H]6O)[C@H](O)C[C@]5(C)[C@H]4CC[C@]3(C)[C@H]1[C@@H]2C	16.4 µM (active)	16.3 µM (active)	4.09 µM (active)	2.05 µM (active)	2.32 µM (active)		8.17 µM (active)	2.05 µM (active)	2.58 µM (active)	inactive	10.4 µM (active)	41.3 µM [inconclusive] (active)		64.9 µM (active)	9.16 µM (active)	2.9 µM (active)	inactive			
ClC(Cl)=C(c1ccc(Cl)cc1)c1ccc(Cl)cc1	inactive	inactive	inactive		inactive			62.6 µM (active) and 30.6 µM (active)	55.8 µM (active) and 30.6 µM (active)	inactive	inactive	inactive	inactive	inactive	inactive	inactive				inactive
CC1(C)CC/C(=C/c2ccc(Cl)cc2)C1(O)Cn1cncn1 (configuration not stated)	inactive	21.6 µM (active)	60.8 µM (active)						54.2 µM (active)	inactive	inactive	inactive	inactive		inactive	inactive	9.63 µM (active)	inactive		inactive
[Cl][Sb]([Cl])[Cl]	inactive	inactive	inactive		inactive			17.2 µM (active)		inactive	inactive			inactive	inactive	inactive				
CC(C)(C)c1ccc(CSc2cnn(C(C)(C)C)c(=O)c2Cl)cc1	inactive	0.0097 µM (active)	0.0193 µM (active)	0.0109 µM (active)		0.0306 µM (active)		54.5 µM (active)					0.0109 µM (active)	27.3 µM (active)	61.1 µM (active)	inactive				0.0055 µM [inconclusive] (active)
c1ccc2cc3c(cc2c1)-c1cccc2cccc-3c12	inactive	inactive	inactive		inactive	inactive			inactive	inactive	inactive		0.269 µM (active)		inactive		inactive	inactive		
O=C1NCN(c2ccccc2)C12CCN(CC1COc3ccccc3O1)CC2 (configuration not stated)	inactive	23.7 µM (active)	inactive		inactive	inactive				inactive	inactive	inactive	inactive	inactive	inactive	inactive				inactive
FC(Cl)(Cl)Cl	inactive	inactive	inactive		inactive	inactive	inactive	inactive	inactive	inactive	inactive			inactive	inactive	inactive	1.36 µM (active)		12.3 µM (active)	
CC(C)[C@H](C(=O)OC(C#N)c1cccc(Oc2ccccc2)c1)c1ccc(OC(F)F)cc1 (some centres not stated)	inactive	24.3 µM (active)	34.4 µM (active)	27.3 µM (active)	inactive			inactive	54.5 µM (active)	inactive	inactive			inactive		inactive				
CCCCCCCCCCCCCC[P+](CCCCCC)(CCCCCC)CCCCCC (tested in a mixture with another compound)	2.75 µM (active)	3.44 µM (active)	3.86 µM (active)		1.95 µM (active)	4.33 µM (active)		2.43 µM (active)	1.54 µM (active)		7.76 µM (active)		2.73 µM (active)	9.69 µM (active)	3.06 µM (active)	6.11 µM (active)				0.246 µM [inconclusive] (active)
Fc1ccc(Oc2ccnc3cc(Cl)cc(Cl)c23)cc1	inactive	61.1 µM (active)	68.6 µM (active)	61.1 µM (active)	inactive				68.6 µM (active)		inactive	inactive		inactive	inactive	inactive		inactive		
CCCCCCCCCCCCCN1CC(C)OC(C)C1 (configuration not stated)	inactive	54.5 µM (active)	27.3 µM (active)		inactive	inactive		inactive	inactive	inactive	inactive	inactive	inactive	inactive	inactive	inactive		inactive		inactive
CCCCOCN(C(=O)CCl)c1c(CC)cccc1CC	inactive	8.63 µM (active)	9.69 µM (active)	9.69 µM (active)			54.5 µM (active)		61.1 µM (active)		inactive	inactive	inactive	inactive	61.1 µM (active)		inactive			
